High-throughput results from PubChem.
A selection: hits, their analogues and other compounds. The true share with any hit is near 10%.
MCF10A rerep = A quantitative high throughput screen for small molecules that induce DNA re-replication in MCF 10a normal breast cells. MCF 10A DNA re-replication, Hoechst nuclear intensity, 48 h. Potency, µM (top dose mostly 46.1 µM), usual class: activators. actives 2.9% (n = 350,000). AID 624296, 2012; further: nearly all actives have a fitted effect of over 50% in size
VP16 counter = VP16 counterscreen qHTS for inhibitors of ROR gamma transcriptional activity; Drosophila S2 Gal4-VP16 UAS-luciferase, luminescence, 20 h; Potency, µM (titrated, usually from 53.6 µM), most hits filed as inhibitors; actives 3.5% (n = 310,000);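 further: Gal4-VP16 expression switched on by copper sulfate through the metallothionein promoter; nearly all actives have a fitted effect of over 50% in size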
SW480 rereplic = A quantitative high throughput screen for small molecules that induce DNA re-replication in SW480 colon adenocarcinoma cells; SW480 DNA re-replication, Hoechst DNA content imaging, 48 h; Potency, µM (titrated, usually from 46.1 µM), usual class: activators; actives 1.8% (n = 340,000); AID 624297, 2012; further: nearly all actives have a fitted effect of over 55% in size
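Quantitative HTS format with DMSO vehicle controls; 48 hr drug incubation at 37 C, then 40 min Hoechst staining and scanning imager measurement at 405 nm excitation.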
RORg inh = qHTS for inhibitors of ROR gamma transcriptional activity; Potency, µM (top dose mostly 53.6 µM), actives largely listed as inhibitors; Drosophila S2 Gal4-RORgamma UAS-luciferase reporter, 20 h; actives 5.4% (n = 310,000); Nuclear receptor ROR-gamma (Mus musculus), P51450; further: nearly all actives have a fitted effect of over 60% in size
Target sequence (P51450 whole entry, looked up, the tested form may be a part): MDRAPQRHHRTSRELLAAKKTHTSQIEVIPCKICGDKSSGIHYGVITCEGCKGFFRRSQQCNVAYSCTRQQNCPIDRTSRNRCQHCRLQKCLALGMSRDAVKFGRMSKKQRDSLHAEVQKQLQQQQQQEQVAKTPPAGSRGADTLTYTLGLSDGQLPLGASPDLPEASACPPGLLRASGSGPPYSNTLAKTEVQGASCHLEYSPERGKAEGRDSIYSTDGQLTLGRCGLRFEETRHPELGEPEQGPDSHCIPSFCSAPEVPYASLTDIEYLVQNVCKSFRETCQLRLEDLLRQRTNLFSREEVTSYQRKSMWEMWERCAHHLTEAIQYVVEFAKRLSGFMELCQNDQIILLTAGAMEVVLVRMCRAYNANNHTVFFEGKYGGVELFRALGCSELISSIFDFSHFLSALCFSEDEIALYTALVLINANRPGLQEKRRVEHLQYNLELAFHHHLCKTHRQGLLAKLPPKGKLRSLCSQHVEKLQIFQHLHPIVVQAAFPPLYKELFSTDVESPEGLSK
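ROR gamma transcriptional activity was tracked as Gal4-UAS luciferase output in stably transfected Drosophila Schneider cells, with compound added 1 hr before 700 uM copper sulfate induction and a 20 hr ambient-temperature incubation.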
ELG1 repair inh = qHTS screen for small molecules that inhibit ELG1-dependent DNA repair in human embryonic kidney (HEK293T) cells expressing luciferase-tagged ELG1 | HEK293T ELG1-luciferase reporter, luminescence, 16 h; DNA damage induced by 5-fluorouridine | actives 2.3% (n = 330,000) | Potency, µM (doses to about 46.1 µM), actives largely listed as inhibitors; further: nearly all actives have a fitted effect of over 55% in size
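Quantitative HTS, concentration-response format. 2,000 cells/well co-treated with 5-fluorouridine and compound, 16 hr in 5% CO2 at 37 °C; ONE-Glo luminescence read after 30 min.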
Of the large screens only hits and unclear results are named; the others gave an inactive call. The call rests on the fitted dose curve; in most records, active means well fitted curve in the direction sought with a large enough effect; inconclusive means small, poorly fitted or top-dose-only effect, or another doubt; inactive means no such curve, though single readings can be large; an effect the other way counts as inactive or inconclusive.

CCN(CC)CCCN(C(=O)c1ccc(Br)cc1)c1nc(-c2ccc(OC)cc2)cs1	MCF10A rerep inconclusive, SW480 rereplic inconclusive
COc1ccc(OC)c(Nc2cc(-c3ccccc3)nc(N)n2)c1	MCF10A rerep 0.65µM, SW480 rereplic 2.6µM, RORg inh inconclusive
COc1ccc(N2CCN(Cc3cc(=O)c(OCC(=O)NC4CCCC4)co3)CC2)cc1	none (no result: VP16 counter, RORg inh)
O=C(NC(=S)Nc1ccc(S(=O)(=O)NC2CCCCC2)cc1)c1cccs1	VP16 counter 0.447µM, RORg inh 1.12µM, ELG1 repair inh inconclusive
Cc1ccc(C(=O)N2CCN(C(=O)c3ccco3)CC2)cc1NC(=O)c1ccco1	none
CCOc1cc2[nH]c(=S)n(CC3CCCO3)c(=O)c2cc1OCC (stereo not given)	MCF10A rerep inconclusive, VP16 counter inconclusive, RORg inh 11µM, ELG1 repair inh inconclusive
O=C(NC(=S)Nc1ncccn1)c1ccc(Cl)cc1Cl	RORg inh 7.1µM, ELG1 repair inh inconclusive
C[C@@]1(O)C(O)[C@@H](CO)O[C@H]1n1cnc2c(NC3CCCC3)nc(Cl)nc21 (stereo not given in full)	none (no result: MCF10A rerep, SW480 rereplic, ELG1 repair inh)
CC(C)(C)c1ccc(S(=O)(=O)NCC(=O)N2CCCC2)cc1	SW480 rereplic 5.8µM
C#CCOc1ccc(C2C3=C(CC(C)(C)CC3=O)N(CC(=O)O)C3=C2C(=O)CC(C)(C)C3)cc1OC	none
Nc1ccncc1N	MCF10A rerep inconclusive, SW480 rereplic inconclusive
CC1(C)Oc2ccc(C(=O)N/N=C/c3ccc(O)cc3)cc2NC1=O	MCF10A rerep inconclusive
O=C(COC(=O)c1ccccc1F)Nc1ccc2c(c1)OCCO2	none (no result: VP16 counter, RORg inh)
Cc1ccc(C)c(NC(=S)NNc2ccc(F)cc2F)c1	MCF10A rerep inconclusive, VP16 counter 3.2µM, RORg inh inconclusive
O=C(N/N=C/c1ccc(Cl)cc1)c1cc(-c2cccnc2)nc2ccccc12	MCF10A rerep inconclusive, SW480 rereplic 4.1µM, ELG1 repair inh inconclusive
COc1ccc(COCC(O)CN2CCc3ccccc3C2)cc1OC (stereo not given)	none
CN(C)c1ccc(-c2ccc3ncnc(-n4ccnc4)c3c2)cc1	VP16 counter 13µM, RORg inh 7.1µM (no result: MCF10A rerep, SW480 rereplic, ELG1 repair inh)
CCCCNS(=O)(=O)c1ccc(NC(=O)C(Sc2ccccc2)c2ccccc2)cc1 (stereo not given)	MCF10A rerep inconclusive, VP16 counter inconclusive, SW480 rereplic inconclusive, RORg inh inconclusive, ELG1 repair inh 18µM
CN(c1ccc(C(=O)N2CCN(Cc3ccc4c(c3)OCO4)CC2)cc1)S(C)(=O)=O	none
CC(=O)Cc1nsc(NC(=O)c2ccc(COc3cccc(C)c3)o2)n1	MCF10A rerep inconclusive
Cc1ccc(/C=N/N=C2/NC(=O)C(CC(=O)Nc3ccc(Cl)cc3)S2)o1 (stereo not given)	VP16 counter inconclusive, SW480 rereplic inconclusive, RORg inh 11µM
C=CCn1c(-c2cc(OC)cc(OC)c2)n[nH]c1=S	VP16 counter inconclusive, RORg inh inconclusive
Cc1ccc(NC(=O)CN2CCN(Cc3ccccc3)CC2)c(Br)c1	MCF10A rerep inconclusive, SW480 rereplic inconclusive, ELG1 repair inh 21µM
CC(C)(C)c1nnc(N/N=C/c2ccccc2)n(N)c1=O	VP16 counter 5.62µM, SW480 rereplic inconclusive, RORg inh 3.98µM
S=C(Nc1ccc(-c2nc3ccccc3[nH]2)cc1)Nc1cccnc1	ELG1 repair inh inconclusive
COc1ccc(NC(=O)CN2C(=O)CC(C)S(=O)(=O)c3ccccc32)cc1 (stereo not given)	ELG1 repair inh inconclusive
CC[C@H](C)[C@H]1CNC(=O)C(=O)N1CC1CCN(CC2CCC(C)CC2)CC1 (stereo not given in full)	MCF10A rerep inconclusive (no result: VP16 counter, RORg inh, ELG1 repair inh)
O=C(NN=Cc1ccccc1O)c1cccc([N+](=O)[O-])c1	SW480 rereplic 0.58µM (no result: VP16 counter, RORg inh, ELG1 repair inh)
Cc1cc2nc(C3CCCN(C(=S)Nc4ccccc4C)C3)[nH]c2cc1C (stereo not given)	RORg inh 20µM, ELG1 repair inh inconclusive
CCn1cc(C(=O)NCc2ccc3c(c2)OCO3)c(=O)c2cc(S(=O)(=O)N3CCOCC3)ccc21	RORg inh inconclusive, ELG1 repair inh inconclusive
Cc1ccc(-c2nc3ncccn3c2Nc2ccccc2C)o1	none
CC(C)(C)[C@H]1COC(=O)CCCC/C=C\C[C@H](CC(=O)NCCO)C(=O)N1	none (no result: VP16 counter, RORg inh)
CC(=O)Nc1ccc(NC(=O)c2cc(-c3cc(C)cc(C)c3O)n[nH]2)cc1	ELG1 repair inh 23µM
Cc1onc(-c2c(F)cccc2Cl)c1C(=O)Nc1ccccc1N1CCOCC1	ELG1 repair inh inconclusive
S=C(Nc1cccc(Cl)c1)N1CCN(c2ccccn2)CC1	VP16 counter 13µM, RORg inh 11µM
COC(=O)c1ccc(NC(=O)C(OC)c2ccccc2)cc1 (stereo not given)	RORg inh inconclusive
CC(C)c1cc(=O)n2[nH]c(N)nc2n1	none
O=C(NCCCN1CCCC1=O)C1CCC(CNS(=O)(=O)c2ccc(Cl)cc2)CC1 (stereo not given)	none
CCN(CC(=O)NCc1ccc(F)cc1)C(=O)c1cccc(S(=O)(=O)N(C)c2ccc(OC)cc2)c1	none (no result: VP16 counter, RORg inh, ELG1 repair inh)
Cc1cc(C)n(Cc2n[nH]c(=S)n2Cc2ccccc2)n1	VP16 counter inconclusive, RORg inh 11.2µM
COc1ccc(C(=O)CC(=O)C(=O)Nc2cc(OC)c(OC)c(OC)c2)cc1	VP16 counter inconclusive, RORg inh inconclusive
COc1ccc2sc(-c3ccc(S(C)(=O)=O)cc3)c(C(=O)NCCc3c[nH]c4ccccc34)c2c1	MCF10A rerep inconclusive, ELG1 repair inh 18µM (no result: VP16 counter, RORg inh)
O=C1C=CC(=O)c2c(O)c(N3CCN(CCO)CC3)c(Cl)c(O)c21	SW480 rereplic 0.65µM (no result: VP16 counter, RORg inh, ELG1 repair inh)
COc1ccc(COc2cc(-c3cccc(OC)c3)nc3ccc(NC(=O)c4ccc(Cl)cc4)cc23)cc1	MCF10A rerep 26µM, SW480 rereplic 23µM, ELG1 repair inh inconclusive
CCOc1ccc(NC(=O)CN(C)C(=O)C2CCN(C(=O)c3ccc(Cl)cc3)CC2)cc1OCC	none (no result: VP16 counter, RORg inh)
CCN1CCN(c2nc3c(C)cccn3c(=O)c2/C=C(\C#N)C(=O)NCCCOC)CC1	MCF10A rerep 18µM, SW480 rereplic 21µM
O=C(O)c1ccccc1NC(c1ccccc1)c1ccc(Cl)cc1 (stereo not given)	none
Cc1ccc(-c2cc(C(=O)N(C)Cc3cnn(C)c3C)c3cc(Br)ccc3n2)cc1	MCF10A rerep 16µM, RORg inh inconclusive, ELG1 repair inh 5.8µM
OC(CN1CCC(Cc2ccc(F)cc2)CC1)c1ccc(Cl)cc1 (stereo not given)	none (no result: ELG1 repair inh)
CC1CC1C(=O)OCC(=O)N(C)c1c(N)n(Cc2ccccc2)c(=O)[nH]c1=O (stereo not given)	SW480 rereplic inconclusive (no result: VP16 counter, RORg inh)
CN(CC(=O)Nc1ccc(F)c(F)c1F)C(=O)c1nn(Cc2ccccc2)c(=O)c2ccccc12	none (no result: VP16 counter, RORg inh)
CCCCOc1ccc2c(c1)C(=O)c1cc(O)ccc1-2	MCF10A rerep inconclusive, VP16 counter inconclusive, RORg inh 8.9µM, ELG1 repair inh inconclusive
O=C(NNC(=S)NC(=O)c1ccco1)c1ccc(NC(=O)c2ccccc2)cc1	SW480 rereplic inconclusive, RORg inh inconclusive, ELG1 repair inh 14.6µM
C#CCNC(=O)C1CCN(c2cc(C)nc(-c3ccccc3)n2)CC1	ELG1 repair inh inconclusive
CC(/C=N/NC(=O)c1nnn(-c2nonc2N)c1CN1CCCCC1)c1ccccc1 (stereo not given)	none (no result: VP16 counter, RORg inh, ELG1 repair inh)
